# What was measured:
# Assay in all cases: pooled miR-30 sensor sort-seq; sequence = guide strand
# Conditions in all cases: shRNA
# SLC26A5 = target: SLC26A5
# SLC26A8 = target: SLC26A8
# SLC27A5 = target: SLC27A5
# SLC28A2 = target: SLC28A2
# SLC29A3 = target: SLC29A3
# SLC29A1 = target: SLC29A1
# SLC50A1 = target: SLC50A1
# SLC7A11 = target: SLC7A11
# SLCO4C1 = target: SLCO4C1
# SMYD3 = target: SMYD3
# SNCG = target: SNCG
# SNAPC2 = target: SNAPC2
# SNAP23 = target: SNAP23
# Also: reference of the scale not given here.
sequence,measurement,setting,value
TATCATCTGGTACTAATCGAAC,sensor-assay potency score (higher = more potent),SLC26A5,-1.32
TTTACAAATGTAATTGAGCTGC,sensor-assay potency score (higher = more potent),SLC26A8,-0.345
TATTCTGCCACTGCTACAGGGC,sensor-assay potency score (higher = more potent),SLC27A5,-0.565
TAATCGATACATACACATCCAT,sensor-assay potency score (higher = more potent),SLC26A8,-0.25
TTCATCAGTTTGAACGTGCTGG,sensor-assay potency score (higher = more potent),SLC27A5,0.535
TAGTCCATTGCCCATTGCCAGG,sensor-assay potency score (higher = more potent),SLC27A5,-1.83
TTGGACAGTCTGTCCACTCTAC,sensor-assay potency score (higher = more potent),SLC28A2,0.142
TGAATTGTCATTCTTGTCTGTT,sensor-assay potency score (higher = more potent),SLC26A8,-0.0701
TTGCAAGAAGTCCACCTGCGAC,sensor-assay potency score (higher = more potent),SLC27A5,-1.49
TTGATTTTTCTGAGACACGGAC,sensor-assay potency score (higher = more potent),SLC26A8,-0.723
TTGTCCAGTACAAACAGAGGGT,sensor-assay potency score (higher = more potent),SLC27A5,-0.338
TAGTCTTTCCTGGAGGACCGGA,sensor-assay potency score (higher = more potent),SLC26A5,-0.913
TTTCGTTTTAATGCATTGCTAT,sensor-assay potency score (higher = more potent),SLC26A5,-0.563
TGTTGTAGTAAACGTCGCCCGA,sensor-assay potency score (higher = more potent),SLC27A5,-0.779
TATGTGTCCGGTCCTCTGGTTG,sensor-assay potency score (higher = more potent),SLC27A5,-1.24
TTGTCCTTTGTGTGTAGTCTTT,sensor-assay potency score (higher = more potent),SLC26A5,-0.811
TAGTCCTAGCAATAGCACCAGT,sensor-assay potency score (higher = more potent),SLC26A8,-1.08
TAACATTCTGCAACACAGCAAC,sensor-assay potency score (higher = more potent),SLC26A5,-0.753
TTGCATAGTAAATTGGTGCATT,sensor-assay potency score (higher = more potent),SLC26A5,-0.361
TTATCCTGGATAATAGTCCTAG,sensor-assay potency score (higher = more potent),SLC26A8,-0.541
TAGTTGACTAAGCCCATGTTGC,sensor-assay potency score (higher = more potent),SLC27A5,-0.878
TTAGGTAGTAAACATTTACAAA,sensor-assay potency score (higher = more potent),SLC26A8,-1.21
TACAGGATCACTGTCACGCCAT,sensor-assay potency score (higher = more potent),SLC27A5,-0.0663
TATACAAGTCGCTATTTGCATA,sensor-assay potency score (higher = more potent),SLC26A5,-1.73
TTTCCAAGGACTTTGTAGCTTG,sensor-assay potency score (higher = more potent),SLC26A5,-0.312
TCTTCTTGAACAATCTGGCGTG,sensor-assay potency score (higher = more potent),SLC28A2,-0.29
TAAATCTTTGCATTTCCTCAGG,sensor-assay potency score (higher = more potent),SLC26A5,-0.693
TTTTATATCTTGAATTGTCATT,sensor-assay potency score (higher = more potent),SLC26A8,-1.25
TTCTGCAACACAGCAACTGTAC,sensor-assay potency score (higher = more potent),SLC26A5,-0.438
TTGGACAAGTCACTCTTCCGGT,sensor-assay potency score (higher = more potent),SLC28A2,-0.0512
TTGCGGAGTTTGAACATCCAGT,sensor-assay potency score (higher = more potent),SLC29A3,-0.979
TTGCTAATGAGGTCCAACTTGG,sensor-assay potency score (higher = more potent),SLC29A1,-1.11
TGAATTAATGAGCACGATCTTG,sensor-assay potency score (higher = more potent),SLC29A1,-0.995
TGAAACTCCAGATTCCTCTTTG,sensor-assay potency score (higher = more potent),SLC29A1,-0.131
TTCCAGGACATTCCTCTCCTTC,sensor-assay potency score (higher = more potent),SLC28A2,-1.16
TTACAGAGCACGAAGAGGGGGA,sensor-assay potency score (higher = more potent),SLC29A3,0.172
ATGAAGAAGATGAACCAGGCAT,sensor-assay potency score (higher = more potent),SLC29A1,0.328
AAGACCACAGTCAGGTAGCGGC,sensor-assay potency score (higher = more potent),SLC29A1,-0.976
TTGCACAGCAGCAGCAGTGGCA,sensor-assay potency score (higher = more potent),SLC29A1,-0.846
TTGCATCTCGCTGTCAGCTGGA,sensor-assay potency score (higher = more potent),SLC29A3,0.563
ATAGTGATTTGTAAAAACCAGG,sensor-assay potency score (higher = more potent),SLC28A2,-0.831
TTGTTGTAGAATCCACAGCAGT,sensor-assay potency score (higher = more potent),SLC28A2,-1.13
TTTGAACATCCAGTACTCCTTG,sensor-assay potency score (higher = more potent),SLC29A3,0.313
TCCTTTGCTAATGAGGTCCAAC,sensor-assay potency score (higher = more potent),SLC29A1,-1.65
TTTGCTTGCATCTCGCTGTCAG,sensor-assay potency score (higher = more potent),SLC29A3,0.244
TTCAAGCTTGAGCTGCTGGTAG,sensor-assay potency score (higher = more potent),SLC29A1,0.0487
TAACGTTCCCAGGTGCTGCTGC,sensor-assay potency score (higher = more potent),SLC29A1,0.232
TTGAACTGTGCTGAAAGTCGTC,sensor-assay potency score (higher = more potent),SLC29A3,0.651
TTTGTATCTGTCCTGAGGCTGG,sensor-assay potency score (higher = more potent),SLC29A1,-0.764
TCAAGAAACAGGACACAGGAAT,sensor-assay potency score (higher = more potent),SLC29A1,-0.724
TTGGTGAAACTTGTGTTTGGGA,sensor-assay potency score (higher = more potent),SLC28A2,-0.24
TTGAAGATGGCACTGAGAGAGT,sensor-assay potency score (higher = more potent),SLC29A1,-0.713
TTGAGCTGCTGGTAGTAGCGGT,sensor-assay potency score (higher = more potent),SLC29A1,0.0578
TATTTCTTCTTCAACTGTCTCA,sensor-assay potency score (higher = more potent),SLC29A3,0.0304
TCGAAGACCACAGTCAGGTAGC,sensor-assay potency score (higher = more potent),SLC29A1,-0.552
ATATTGAAAGTCAAGAAACAGG,sensor-assay potency score (higher = more potent),SLC29A1,-1.17
TAGGGTCATGACATTGTTGAAG,sensor-assay potency score (higher = more potent),SLC29A1,-0.605
AATGTTGCACAGCAGCAGCAGT,sensor-assay potency score (higher = more potent),SLC29A1,-1.2
TTGGGAAGGAGACACAGTCAGC,sensor-assay potency score (higher = more potent),SLC28A2,-1.18
TATGACTGGAATATCTGCCTTG,sensor-assay potency score (higher = more potent),SLC29A3,0.374
TTGACCTCAACAGTCACGGCTG,sensor-assay potency score (higher = more potent),SLC29A1,0.158
TTTCTGATAGCTCCGAGCCACT,sensor-assay potency score (higher = more potent),SLC29A1,-1.47
ATGATAACAGCACAGGCTGTGA,sensor-assay potency score (higher = more potent),SLC29A1,-1.06
AAATGATAACAGCACAGGCTGT,sensor-assay potency score (higher = more potent),SLC29A1,-0.935
TTGAACAATCTGGCGTGTGTTT,sensor-assay potency score (higher = more potent),SLC28A2,-0.953
TTGTGAAATACTGAGTGGCCGT,sensor-assay potency score (higher = more potent),SLC29A1,-0.907
TTCTTTTTCCATGAGCTCCAGC,sensor-assay potency score (higher = more potent),SLC28A2,-0.532
TTGAACATCCAGTACTCCTTGG,sensor-assay potency score (higher = more potent),SLC29A3,-0.255
TTTGCTAATGAGGTCCAACTTG,sensor-assay potency score (higher = more potent),SLC29A1,-0.866
TCTGACGTTGTCCACACTCCGG,sensor-assay potency score (higher = more potent),SLC50A1,-1.36
TATATGTGTAATGACCTCCAGA,sensor-assay potency score (higher = more potent),SLC7A11,-0.907
ATAATTATCAGAATTGCTGTGA,sensor-assay potency score (higher = more potent),SLC7A11,0.593
TAACTTTACAAGTAACACTTAT,sensor-assay potency score (higher = more potent),SLCO4C1,-0.974
TTAACTACAATACCTTGCGTGA,sensor-assay potency score (higher = more potent),SLCO4C1,-0.96
TAGCACTACAGTATTTGGCGAC,sensor-assay potency score (higher = more potent),SMYD3,0.0593
TAGGCCAACACCAACTTCCTGC,sensor-assay potency score (higher = more potent),SMYD3,0.026
TGGTCTTCTCAGCTGCTTCCGT,sensor-assay potency score (higher = more potent),SNCG,-1.23
TTTACCTACACAAACACGGAAC,sensor-assay potency score (higher = more potent),SMYD3,-0.662
TTCTCCTTGGTCTTGGCTCCCA,sensor-assay potency score (higher = more potent),SNCG,-0.654
CTGTACAACATTCTCCTTGGTC,sensor-assay potency score (higher = more potent),SNCG,-1.03
TATCTTCTCAGCCAGATCCGTC,sensor-assay potency score (higher = more potent),SNAPC2,-0.959
TTGGTTGCTGAAGCTGACCATT,sensor-assay potency score (higher = more potent),SNAP23,-0.861
TTATTTGTGGATTTTGAGCATC,sensor-assay potency score (higher = more potent),SNAP23,-0.871
TCAGCTGCTGAGAGCTCGGGGC,sensor-assay potency score (higher = more potent),SNAPC2,-1.02

# From the OligoGym collection
